Screening results from PubChem BioAssay.
An excerpt weighted towards active compounds, which were near 2.3% of everything screened.
TAG inh = reduces triacylglycerol accumulation in H9c2 cells; AID 651582; 230,000 tested, 0.66% active; Nile Red lipid (TAG) fluorescence; cells loaded with 200 µM oleic acid; inhibition, % at 12.5 µM;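 active means pattern-corrected inhibition of lipid staining of at least 50% with the nuclear-stain viability signal not falling by more than 50%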;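 further: 0% = DMSO wells and 100% = triacsin C control wells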
MIN6 prolif-1 = induces beta-cell replication in MIN6 cells; 330,000 tested, 0.29% active; proliferation, % at 10 µM; MIN6 cells proliferation, ATPlite luminescence, 48 h; cells starved in 0.2% serum; 100% = growth in 10% serum;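 active means compounds whose signal lies at least 3.5 SD above the mean of all wells on their plate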;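 further: 0% = DMSO-treated cells in low-serum medium and 100% = 10% serum control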
H9c2 protect = modulators protecting cardiomyocytes from myocardial damage. AID 588492. 360,000 tested, 0.63% active. H9c2 cardiomyocytes, H2O2 injury protection, ATPLite, 2 h. protection from H2O2 cell death, % at 20 µM;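 active means compounds giving at least 50% protection of heart cells from peroxide-induced death in the single-dose screen, raw or plate-pattern-corrected value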;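 further: 0% = DMSO wells with peroxide and 100% = DMSO wells without peroxide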
FAS TE block = FAS thioesterase (human) inhibition; 360,000 tested, 0.67% active; recombinant FAS-TE, OMFH fluorogenic substrate, fluorescence endpoint; inhibition, % at 15 µM; P49327;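 active means compounds whose normalised, plate-corrected inhibition of enzyme fluorescence in the single-dose primary screen is 50% or more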;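 further: 0% = DMSO with enzyme and 100% = substrate without enzyme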
aDG glyco act = increases alpha dystroglycan glycosylation; Pro5-aDG cells, alpha-DG glycosylation AlphaScreen (IIH6); 0% Pro5, 100% B10-LARGE cell signal; 360,000 tested, 0.22% active; AID 624168; activation, % at 10 µM;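 active means activation of at least 8% versus controls, or a plate z-score of at least 8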;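 further: Pro5 are CHO cells carrying HIG-tagged alpha-DG that lacks glycosylation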
Calpain2 inh = calpain II (pig) inhibition. purified calpain II, fluorogenic peptide substrate, 30 min. inhibition, % at 16 µM. AID 1236. 220,000 tested, 0.37% active;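 active means inhibition above about 50%, limit read from the data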
MIN6 prolif-2 = MIN6 beta-cell replication induction, confirmed. shares compounds with MIN6 prolif-1. 920 tested, under 10 active. MIN6 beta-cell proliferation, ATPlite luminescence, 48 h; cells kept in 0.2% serum; scaled between 0.2% and 10% serum. proliferation increase, % at 50 µM;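 active means proliferation increase above 40% at any of the four tested concentrations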
Numbers without * were called inactive; . = no result given.

SMILES | TAG inh | MIN6 prolif-1 | H9c2 protect | FAS TE block | aDG glyco act | Calpain2 inh | MIN6 prolif-2
COC(=O)c1c(NC(=O)c2ccc([N+](=O)[O-])o2)sc2c1CCN(C(C)C)C2 | 58.9* | -7.3 | -1.0 | 8.2 | -0.2 | . | .
CCOC(=O)C1CCCN(C2CC(=O)N(c3ccc(N4C(=O)CC(N5CCCC(C(=O)OCC)C5)C4=O)cc3)C2=O)C1 (centres undefined) | -5.8 | 9.5* | 4.2 | -8.6 | 0.1 | -69.1 | -0.9
COc1cccc(N2CCN(S(=O)(=O)c3ccc4ccccc4c3)CC2)c1 | 6.2 | 1.3 | -12.1 | 31.4 | 0.6 | . | .
Cc1nc2cc(NC(=O)C3(C)CCCN(C(C)C)C3)ccc2o1 (centres undefined) | 31.8 | . | -3.7 | -10.0 | -0.1 | . | .
CC(NC(=O)OC(C)(C)C)C(=O)Oc1cc2oc(=O)cc(-c3ccccc3)c2cc1Cl (centres undefined) | . | 5.9* | -8.4 | 37.2 | 0.0 | -196.3 | -6.2
COc1ccccc1CNC(=O)C1CCC(=O)N1C(C)C (centres undefined) | . | -2.3 | 4.8 | -5.1 | 0.0 | . | .
Cn1c(=O)n(C)c2cc([N+](=O)[O-])c(N3CCN(S(=O)(=O)c4ccc5ccccc5c4)CC3)cc21 | . | -2.5 | -9.6 | 65.6* | 0.4 | -5.2 | .
COCCc1ncc(CN2CCCCC2C(=O)Nc2ccc(Oc3ccccc3)nc2)cn1 (centres undefined) | 3.1 | 10.2* | 10.4 | -8.9 | -0.3 | . | -1.8
O=C(Nc1ccc(S(=O)(=O)N2CCOCC2)cc1)c1cccc([N+](=O)[O-])c1 | -2.2 | -2.0 | -1.2 | 34.6 | 0.1 | . | .
CC(C)C[C@H](NC(=O)NCc1ccc(Cl)cc1)C(=O)O | . | 10.1* | -4.7 | -7.6 | 0.0 | -15.1 | -1.7
Cc1ccccc1N=Cc1cc2c(cc1[N+](=O)[O-])OCO2 | . | 0.3 | 62.0* | -12.0 | 0.0 | 20.5 | .
COc1ccc(OCCCC(=O)Nc2cc(S(=O)(=O)N3CCCCC3)ccc2C)cc1 | 1.1 | -2.5 | -9.7 | 16.2 | 0.0 | . | .
C=CCSc1nc2c(c(=O)[nH]c(=O)n2C)n1C/C=C(/C)Cl | -2.6 | 6.7* | -7.7 | -4.3 | 0.2 | 1.4 | 1.6
CC(=O)Nc1ccc(S(=O)(=O)NNC(=O)c2cccc(Br)c2)cc1 | -1.3 | 3.6 | -0.6 | -9.2 | -0.1 | -15.9 | .
O=Cc1ccc2ccc3cccnc3c2n1 | . | -4.1 | 44.4 | -5.5 | 0.3 | . | .
CCOC(=O)C1C(=O)CC(C)(O)C(C(=O)OCC)C1c1ccc(N(CC)CC)cc1 (centres undefined) | -2.0 | 5.1* | 12.2 | -1.7 | 0.4 | 14.3 | -1.0
Cc1ccccc1NS(=O)(=O)c1ccc(C(=O)NCC(c2ccco2)N(C)C)cc1 (centres undefined) | 3.8 | 11.5* | -2.7 | -7.7 | 0.0 | . | -3.4
COc1ccc(-c2nc(-c3ccc(NC(=O)c4ccc(Br)o4)cc3)no2)cc1OC | 31.3 | -3.2 | -32.3 | 10.6 | 0.0 | -77.1 | .
CCCCn1c(SCC(=O)c2cc(OC)ccc2OC)nc2cc(S(N)(=O)=O)ccc21 | 2.8 | 0.0* | 2.3 | 8.0 | -0.1 | -37.3 | 5.8
CCc1nc2c(OCCC3CCCCC3)cccn2c1N(C)C(=O)c1ccc(C)cc1 | 2.1 | . | -15.6 | 21.7 | 0.4 | . | .
CCOc1ccc(OCc2ccc(C(=O)NCc3ccncc3)o2)cc1 | . | 4.9* | -6.0 | -5.6 | 0.8 | -14.8 | -5.4
COc1ccc(C(C(=O)NCc2ccccc2)N(Cc2cccnc2)C(=O)c2snc(C(N)=O)c2N)cc1OC (centres undefined) | . | -3.0 | 12.6 | 0.7 | 0.0 | . | .
CC(C)C[C@@]12C(=O)N(c3cccc(Cl)c3)C(=O)N1[C@H](c1ccc(F)cc1)[C@@H]1C(=O)N(C3CCCCC3)C(=O)[C@@H]12 | . | -2.6 | -2.3 | 84.0* | 0.3 | . | .
Cn1c(=N)n(CC(=O)c2ccc(Br)s2)c2ccccc21 | 36.8 | 0.0 | -33.0 | -6.7 | 13.4* | 7.9 | .
CCN(CC(=O)Nc1c(F)cccc1F)C(=O)Cn1[nH]c(=O)c2ccccc2c1=O | 14.6 | 11.3* | 84.3* | -4.1 | -0.2 | . | -0.4
SMILES | TAG inh | MIN6 prolif-1 | H9c2 protect | FAS TE block | aDG glyco act | Calpain2 inh | MIN6 prolif-2
O=C(NNC(=O)c1ccccn1)c1ccc(OC(F)F)cc1 | -23.6 | -5.0 | 14.3 | -1.1 | 0.7 | . | .
O=C(O)C1C2CCC(C2)C1C(=O)N1CCCC1 (centres undefined) | 7.2 | 0.4 | -1.0 | -1.6 | -0.2 | . | .
O=C(Nc1cccc(C(F)(F)F)c1)C(SCCO)c1ccccc1 (centres undefined) | . | -3.5 | -9.9 | -2.8 | -0.1 | 4.4 | .
CC1=NCC(C)c2c1[nH]c1ccccc21 (centres undefined) | -0.1 | 7.0* | 0.2 | -16.0 | 0.2 | -242.1 | -1.2
Cc1nc(N)c(C#N)c(-c2cccnc2)c1C | -9.7 | 9.6* | -0.8 | -6.9 | -0.1 | -13.0 | 9.5
CCCn1c(=O)c2c(nc3n2CCCN3Cc2ccccc2)n(C)c1=O | . | -3.3 | -2.7 | -9.2 | 0.1 | . | .
COc1ccc(CCNc2nc(-c3cccnc3)nc3ccccc23)cc1OC | . | -0.8 | 50.7* | 0.6 | -0.2 | . | .
O=C(O)C1CCCCC1C(=O)NCCCc1ccccc1 (centres undefined) | 2.1 | 9.0* | 2.6 | -3.0 | 0.1 | 9.3 | -3.2
O=C(NCC(=O)N1CCCC(C(F)(F)F)C1)c1ccco1 (centres undefined) | 2.6 | 12.0* | -10.0 | -3.8 | -0.3 | . | 0.8
C#CCOC(=O)c1ccc(-n2cncn2)nc1 | -7.1 | 5.9* | 15.5 | -6.2 | 0.1 | -25.2 | -0.7
CCc1nnc(NC(=O)OCc2ccccc2)s1 | . | 6.0* | -4.7 | -3.3 | -0.2 | -17.1 | -2.3
CCCCCNC(=O)CCCCn1c(=O)[nH]c2cc(OCC)c(OCC)cc2c1=O | 36.0 | -2.9 | -5.8 | -12.6 | 0.3 | -21.7 | .
CCOc1ccc(CCNC(=O)C2CCCN(S(=O)(=O)N3CCOCC3)C2)cc1OCC (centres undefined) | 17.5 | 0.5 | -2.3 | -8.8 | 0.2 | . | .
CC(C)C[C@@H](CN1CCCC1CN1C(=S)NC[C@@H]1Cc1ccc(O)cc1)N1C[C@H](Cc2ccc(O)cc2)N(CC2CCCCC2)C1=S (some centres undefined) | 130.2 | . | -40.4 | -51.6 | 0.5 | . | .
CCc1ccccc1N(C(=O)c1snc(C(N)=O)c1N)C(C(=O)NCC1CCCO1)c1ccc(C)o1 (centres undefined) | . | -1.3 | -0.6 | 3.7 | -0.1 | . | .
COc1ccc(OC)c2c1sc(=NC(=O)C1COc3ccccc3O1)n2C (centres undefined) | -1.4 | 7.7* | -1.6 | 3.4 | -0.1 | -12.3 | -2.1
Cc1sc2nc(CSC(C)C(=O)NC3(C#N)CCCCC3)[nH]c(=O)c2c1C (centres undefined) | -1.4 | -4.0 | 8.7 | -15.4 | -0.3 | . | .
COc1nc(N)nc(N)c1NS(=O)(=O)c1ccc(C)cc1 | 3.8 | 9.8* | -0.5 | -9.3 | -0.1 | . | 0.0
